The values below come from PubChem BioAssay (NCI).

Test in all cases: NCI-60 one-dose screen, 48 h (100 = growth as untreated, 0 = no growth, -100 = all killed)
For one assay, the system named is HCT-15 colon. The conditions noted are these: 10 µM unless noted.
The subject of a further assay is HT29 colon. The conditions noted are these: 10 µM unless noted.
The next assay deals with SNB-75 CNS. The settings on record: 10 µM unless noted.
The next assay concerns SNB-19 CNS. The settings on record: 10 µM unless noted.
A further assay relates to U251 CNS. The settings on record: 10 µM unless noted.
Another assay deals with PC-3 prostate. The settings on record: 10 µM unless noted.
The next assay has as its system SK-MEL-5 melanoma. The settings on record: 10 µM unless noted.
A further assay relates to UACC-62 melanoma. The conditions noted are these: 10 µM unless noted.
The next assay deals with LOX IMVI melanoma. The conditions noted are these: 10 µM unless noted.
The next assay concerns SK-MEL-28 melanoma. The settings on record: 10 µM unless noted.
The test system of the next assay is SK-MEL-2 melanoma. The conditions noted are these: 10 µM unless noted.
The subject of the next assay is EKVX NSCLC. The settings on record: 10 µM unless noted.
The next assay relates to SN12C renal. The settings on record: 10 µM unless noted.
The subject of another assay is UO-31 renal. The settings on record: 10 µM unless noted.
A further assay concerns TK-10 renal. The conditions noted are these: 10 µM unless noted.
A further assay deals with ACHN renal. The settings on record: 10 µM unless noted.
The subject of another assay is CAKI-1 renal. The conditions noted are these: 10 µM.
The next assay relates to A498 renal. The settings on record: 10 µM unless noted.
Another assay concerns CCRF-CEM leukemia. The settings on record: 10 µM unless noted.
The next assay deals with MOLT-4 leukemia. The settings on record: 10 µM unless noted.

The panel holds about 83,000 compounds, 20% with a hit somewhere; the sample as a whole holds those more often.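 Compound tested at a single concentration for 48 hours in 96-well plates; a percent growth value below 10 was scored as active.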 Values without a mark were called inactive. Activity calls are given as the source filed them.

Regarding `NS(=O)(=O)Oc1ccc2nc(Nc3ccc(F)c(F)c3)ccc2c1`, the growth in the assay on HCT-15 colon is 69.6%; in the assay on HT29 colon, 97.3%; with SNB-75 CNS, 81.3%; in the assay on SNB-19 CNS, 102%; in the assay with U251 CNS, 91.9%; in the assay with PC-3 prostate, 90.6%. For the same molecule, the growth was 98.7% in the assay with SK-MEL-5 melanoma; 85.5% in the assay on UACC-62 melanoma; 85.3% with LOX IMVI melanoma; 98.5% with SK-MEL-28 melanoma; 116% in the assay with SK-MEL-2 melanoma; 93.4% in the assay on EKVX NSCLC. Also, the growth in the assay with SN12C renal is 88%; with UO-31 renal, 73.3%; in the assay on TK-10 renal it was 118%; in the assay on ACHN renal, 85.8%; with CAKI-1 renal it was 76.7%; in the assay on A498 renal it was 74.5%. For the same molecule, the results for the growth with CCRF-CEM leukemia and with MOLT-4 leukemia were 67.8% and 67%, respectively.
With `O=C1CSC(=O)N1Cc1cc2ccccc2nc1Cl`, the growth with HCT-15 colon was 101%; with HT29 colon it was 107%; in the assay with SNB-75 CNS it was 84.7%; in the assay on SNB-19 CNS, 99.8%; with U251 CNS, 97.6%; in the assay on PC-3 prostate, 96.8%. The growth in the assay with SK-MEL-5 melanoma was 99.7%; with UACC-62 melanoma it was 93.9%; with LOX IMVI melanoma, 97.4%; in the assay on SK-MEL-28 melanoma, 109%; with SK-MEL-2 melanoma, 94.7%; in the assay on EKVX NSCLC, 98.7%. Also, the growth in the assay with SN12C renal is 97.4%; in the assay on UO-31 renal, 77.7%; in the assay on TK-10 renal, 98.5%; in the assay with ACHN renal, 104%; in the assay with CAKI-1 renal it was 86.1%; in the assay with A498 renal it was 106%. Moreover, the growth in the assay with CCRF-CEM leukemia is 107%; in the assay with MOLT-4 leukemia it was 102%.
Take `N#Cc1c(NC(=O)c2ccccc2C(F)(F)F)sc2c1CCC(=O)C2`: the growth in the assay with HCT-15 colon is -32.3% (active); with HT29 colon, 8.88% (active); in the assay with SNB-75 CNS, 20.1%; with SNB-19 CNS it was 15.5%; with U251 CNS, 16.3%; with PC-3 prostate it was 13%. Moreover, the growth with SK-MEL-5 melanoma was -75.5% (active); with UACC-62 melanoma, -26.9% (active); in the assay on LOX IMVI melanoma, 6.27% (active); with SK-MEL-28 melanoma, -14.9% (active); in the assay with SK-MEL-2 melanoma it was 12.2%; in the assay with EKVX NSCLC it was 12.4%. Further, the growth in the assay on SN12C renal was 14.5%; in the assay with UO-31 renal, -25.2% (active); in the assay with TK-10 renal, 35.1%; in the assay on ACHN renal, -32.8% (active); in the assay on CAKI-1 renal, -11.1% (active); in the assay with A498 renal, 81.8%. For the same molecule, the growth in the assay with CCRF-CEM leukemia is 13%; in the assay with MOLT-4 leukemia it was 11.2%.
Take `CC(C)=CCC[C@](C)(O)[C@H]1CC[C@]2(C)[C@@H]1CC[C@@H]1[C@@]3(C)CCC(NC(=O)c4ccccc4C(=O)O)C(C)(C)[C@@H]3CC[C@]12C` (stereo not given in full): the growth in the assay with HCT-15 colon is 87.7%; in the assay with HT29 colon, 75.5%; with SNB-75 CNS, 90.2%; in the assay with SNB-19 CNS it was 86.3%; in the assay on U251 CNS, 88.6%; with PC-3 prostate, 81.5%. The growth with SK-MEL-5 melanoma is 55.4%; in the assay on UACC-62 melanoma it was 28.7%; in the assay with LOX IMVI melanoma, 84.3%; in the assay on SK-MEL-28 melanoma it was 34.3%; in the assay with SK-MEL-2 melanoma, 39.8%; in the assay on EKVX NSCLC, 101%. Further, the growth in the assay with SN12C renal was 92.9%; in the assay on UO-31 renal it was 85.2%; in the assay with TK-10 renal, 106%; in the assay on ACHN renal, 73.5%; in the assay with CAKI-1 renal, 66.4%; in the assay on A498 renal, 103%. Also, the growth is 95.9% with CCRF-CEM leukemia and 97.5% in the assay on MOLT-4 leukemia.
Regarding `O=S(=O)(Nc1ccc(-c2nc(-c3cccc(O)c3)c(-c3ccnc(Br)c3)[nH]2)cc1)c1ccccc1`, the growth in the assay with HCT-15 colon was 13.3%; with HT29 colon, 31.8%; in the assay with SNB-75 CNS, 5.4% (active); with SNB-19 CNS it was 30.2%; in the assay with U251 CNS it was 30.3%; in the assay with PC-3 prostate, 9.21% (active). Also, the growth in the assay with SK-MEL-5 melanoma was -26.4% (active); in the assay on UACC-62 melanoma, 16.4%; with LOX IMVI melanoma, -25% (active); in the assay on SK-MEL-28 melanoma it was 33.1%; with SK-MEL-2 melanoma, 23.5%; with EKVX NSCLC, 53.3%. The growth is 44.3% in the assay with SN12C renal; 24.7% in the assay with UO-31 renal; 55.7% with TK-10 renal; 28.4% in the assay on ACHN renal; 25.6% in the assay on CAKI-1 renal; 49.4% in the assay on A498 renal. Besides, the growth with CCRF-CEM leukemia is -2.56% (active); in the assay with MOLT-4 leukemia, -20.9% (active).
Regarding `O=C1/C(=C/c2ccccc2[N+](=O)[O-])Oc2ccc(O)cc21`, the growth was -31.4% (active) in the assay on HCT-15 colon; -23.7% (active) with HT29 colon; 54.2% with SNB-75 CNS; 79.3% with SNB-19 CNS; 56.9% with U251 CNS; 57.1% in the assay with PC-3 prostate. Further, the growth with SK-MEL-5 melanoma is 90.8%; in the assay on UACC-62 melanoma it was 37.1%; in the assay on LOX IMVI melanoma it was -46.2% (active); in the assay with SK-MEL-28 melanoma, 43.3%; in the assay on SK-MEL-2 melanoma, 75%; in the assay on EKVX NSCLC, 69.8%. Besides, the growth with SN12C renal was 30.9%; with UO-31 renal it was 21.4%; in the assay with TK-10 renal, 99.1%; in the assay on ACHN renal, 2.35% (active); with CAKI-1 renal, 48.3%; in the assay with A498 renal, 87.3%. Moreover, the growth is -2.68% (active) in the assay with CCRF-CEM leukemia and 6.41% (active) with MOLT-4 leukemia.
For `CCOC(=O)Nc1ccc(-c2nc(-c3cccc(O)c3)c(-c3ccnc(Br)c3)[nH]2)cc1`, the growth in the assay with HCT-15 colon is 30.7%; in the assay with HT29 colon, 34.3%; with SNB-75 CNS, 14.7%; with SNB-19 CNS it was 44.7%; in the assay on U251 CNS, 29.6%; in the assay on PC-3 prostate it was 4.92% (active). The growth in the assay with SK-MEL-5 melanoma is 23.6%; with UACC-62 melanoma, 24.3%; in the assay on LOX IMVI melanoma it was 14.5%; in the assay on SK-MEL-28 melanoma, 46.9%; in the assay on SK-MEL-2 melanoma it was 34.4%; in the assay with EKVX NSCLC, 44.2%. Besides, the growth was 44.7% in the assay with SN12C renal; 31.3% with UO-31 renal; 41.9% in the assay on TK-10 renal; 36.5% in the assay on ACHN renal; 27.3% with CAKI-1 renal; 49.4% in the assay with A498 renal. Besides, the growth in the assay with CCRF-CEM leukemia is 22.9%; in the assay on MOLT-4 leukemia, 2.17% (active).
